Assay results: PubChem BioAssay AID434973 (Sanford-Burnham Center for Chemical Genomics, 2010)
Out of some 330,000 compounds screened, about 4,900 (1.5%) were called active. Shown is part of a subset that was picked to be rich in actives. A number with no mark means an inactive call.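 How the source made its calls: active means inhibition above about 50% at the single test dose (limit read from the data); inactive means the rest.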

target: Sentrin-specific protease 7 (Homo sapiens) (UniProt Q9BQF6); assay: SENP7 protease inhibitors, primary screen, biochemical, luminescence, uHTS (AID 434973); settings: recombinant SENP7, Z-RLRGG-aminoluciferin luminescence, 40 min; at 5 µM; active compounds read high;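 further: plate controls were DMSO with enzyme for no effect and no enzyme buffer wells for full effect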

| SMILES | inhibition |
| --- | --- |
| Cc1noc(C)c1COc1ccc(C(=O)NCCOc2ccccc2)cc1 | -6.96% |
| O=C(NC(Nc1nc2ccc([N+](=O)[O-])cc2s1)(C(F)(F)F)C(F)(F)F)c1ccccc1 | 3.23% |
| O=c1oc2ccccc2cc1-c1cn(-c2ccccc2)c(=S)[nH]1 | 99.2% (active) |
| CC(C)NC(=O)c1ccc(Sc2ccccc2)c([N+](=O)[O-])c1 | 4.52% |
| Cc1csc(SCC(=O)Nc2sccc2C#N)n1 | 94% (active) |
| Cc1ccc(N/C=C/C(=O)c2ccccc2)cc1C | 91.8% (active) |
| CCOC(=O)c1c(N)sc2c1CCCC2=O | -8.61% |
| O=C(COC(=O)c1ccncc1)c1ccccc1 | -15% |
| CCCCCc1ccc(-c2ccc(OCC)cc2)nc1 | 11.8% |
| CSc1nc(C)nc(C2CC2)c1C#N | -2.65% |
| Cc1ccc(NC(=O)c2sccc2C)cc1[N+](=O)[O-] | 83.7% (active) |
| COc1ccc(OCC(=O)NCCc2ccc(S(N)(=O)=O)cc2)cc1 | 7.31% |
| COc1ccc(S(=O)(=O)N2CCOC2CNC(=O)C(=O)NCc2ccc(F)cc2)cc1 (stereo not given) | 2.2% |
| Cc1ccsc1C(=O)N/N=C/c1ccc([N+](=O)[O-])cc1 | 80.9% (active) |
| CC(=O)Nc1ccc(S(=O)(=O)N2CCN(S(=O)(=O)c3cccs3)CC2)cc1 | -14% |
| CC(=O)c1sc(NC(=O)c2ccc(C)cc2)nc1C | 71.5% (active) |
| COC(=O)c1ccc(/C=C/c2c(-c3ccc(OC)cc3)sc3ccccc23)cc1 | 3.42% |
| O=C(CN1C(=O)c2ccc([N+](=O)[O-])cc2C1=O)Nc1nnc(C2CC2)s1 | -1.7% |
| CCCCn1nc(C(=O)N2CCc3ccccc32)c2ccccc2c1=O | 2.25% |
| CC(C)c1ccc(C(=O)OC2CCOC2=O)cc1 (stereo not given) | 5.83% |
| CC1CCN(C(=O)c2ccc(CSc3ccc(Cl)cc3)cc2)CC1 | -2.26% |
| O=C(COc1cccc(Cl)c1)NCc1ccccc1 | -0.414% |
| Cc1nc2nc(CSc3nc4ccccc4s3)cc(=O)n2[nH]1 | -13.3% |
| O=C(c1cc(COc2c(F)cccc2F)on1)N1CCSCC1 | 0.456% |
| CC(=O)Nc1ccc(C(=O)Nc2cccc(S(=O)(=O)NC3=NCCC3)c2)cc1 | -0.0847% |
| O=C1/C(=C/c2cccs2)CCC1C1CCCC1 (stereo not given) | 70% (active) |
| COc1ccc(N2CC(C(=O)NCCN3C(=O)S/C(=C\c4cccnc4)C3=O)CC2=O)c(OC)c1 (stereo not given) | -2.06% |
| COc1ccccc1-c1oc2ccccc2c1C#CCCCCO | 5.54% |

| SMILES | inhibition |
| --- | --- |
| Clc1ccc(COn2c(-c3ccc(Cl)cc3Cl)nc3ncccc32)cc1 | 0.814% |
| O=C(N[C@@H](Cc1ccccc1)C(=O)OCc1ccccc1)c1nc[nH]c1C(=O)N[C@@H](Cc1ccccc1)C(=O)OCc1ccccc1 | 4.7% |
| N/C(=N\OC(=O)CC1CCCCC1)c1ccccc1 | 21.8% |
| CCCc1cc(C(=O)Nc2ccc(C(=O)OC)cc2)cs1 | -0.862% |
| O=C(CSC(=S)N1CCOCC1)c1cc(Br)cc(Br)c1O | 1.34% |
| CCN(CC(=O)Nc1ccccc1C(F)(F)F)C(=O)C1CCN(C(=O)Nc2ccccc2)CC1 | 3.1% |
| Cc1ccc(CNC(=O)C2CCCN2C(=O)NCc2ccccc2)cc1 (stereo not given) | -3.49% |
| CCc1ccc(NC(=O)COC(=O)c2cccs2)cc1 | 17.2% |
| COC(=O)c1sc(NC(=O)c2ccc(OC)cc2OC)nc1C | 101% (active) |
| O=c1c2c(nc3cc(-c4cccc(Cl)c4)[nH]n13)CCCC2 | 66.7% (active) |
| Cc1ccccc1NC(=O)C(C)OC(=O)CCC(=O)N(CC(C)C)c1c(N)n(CC(C)C)c(=O)[nH]c1=O (stereo not given) | 9.72% |
| Cc1cccc(C(=O)N[C@H](C(=O)NCc2cccs2)C(C)C)c1 | 2.96% |
| O=C(c1cnn(-c2ccc(Cl)cc2)c1)c1ccccc1O | 93.1% (active) |
| CC(=O)OCc1cc(=O)n(C)c(=O)n1C | 6.2% |
| O=C(N/N=C/c1ccc([N+](=O)[O-])cc1)C(=O)N1CCCC1 | -3.45% |
| Cc1nc(-c2ccc(F)cc2)c(CC(=O)N(C)CC(=O)Nc2c(C)cccc2C)s1 | -11.8% |
| COc1cc(NC(=O)c2cccs2)ccc1NC(=O)c1ccccc1Cl | -1.86% |
| COc1ccc(C(=O)Nc2ccc(C3(C#N)CCCC3)cc2)cc1OC | 95.4% (active) |
| Cc1cc2oc(=O)cc(CN3CCN(S(=O)(=O)c4cccs4)CC3)c2cc1C(C)C | 8.53% |
| O=C(NCc1cccc(Cl)c1)C1=CC=CN2CCS(=O)(=O)N=C12 | -0.294% |
| CC(C)(C)c1ccc(/C=C/C(=O)NC2CCS(=O)(=O)C2)cc1 (stereo not given) | 5.24% |
| Cc1ccc(CN2CCN(/N=C/c3cccnc3)CC2)c(C)c1 | 4.31% |
| CC(C)(C)SCCNC(=O)c1cccc([N+](=O)[O-])c1 | 0.866% |
| COc1ccc(CNC(=O)C2CCC(CNc3c(N4CCOCC4)c(=O)c3=O)CC2)cc1 (stereo not given) | -10.4% |
| COC(=O)c1sc(NC(=S)NC(=O)c2ccc(C)cc2)nc1C | 9.77% |
| CC[N+](C)(CC)CCC[n+]1c(-c2ccccc2)c2cc(N)ccc2c2ccc(N)cc21 | 96.3% (active) |
| Clc1ccc(-c2nc3ccccn3c2CN2CCSCC2)cc1 | -5.08% |
